The campaign covered roughly 5,500 compounds. About 2,000 (36%) were called active. Roughly 18% stayed inconclusive and do not appear here. Cut-off read from the data, not from the text of the source: active = normalized growth mostly below about 0.91 (no sharp cut-off); inconclusive = no clear call, values can overlap the other calls; inactive = mostly above about 0.92. This is one part of the list.
Test: chemical genetic growth profiling, strain panel (AID 1159580);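 note: tested at 20 µM; growth read once vehicle control cultures reached saturation at 30 °C; 1 = growth at the plate median or of vehicle wells; lower values mean less growth of the strain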
Details: S. cerevisiae deletion strains, growth OD

Measured: normalized growth

NC(N)=NOCC[C@H](N)C(=O)O
inactive: locus YAL013W, strain DEP1, active compounds read low 0.991 | locus YAL021C, strain ccr4, active compounds read low 1.01 | locus YAL026C, strain drs2, active compounds read low 1.01 | locus YAL030W, strain snc1, active compounds read low 1 | locus YBL061C, strain skt5, active compounds read low 1.02 | locus YBR009C, strain hhf1, active compounds read low 1.01 | locus YBR021W, strain FUR4, active compounds read low 1 | locus YBR023C, strain chs3, active compounds read low 1.02 | locus YBR171W, strain sec66, active compounds read low 1.02 | locus YBR229C, strain ROT2, active compounds read low 0.993 | locus YBR231C, strain swc5, active compounds read low 1.02 | locus YBR279W, strain paf1, active compounds read low 1.01 | locus YCL011C, strain gbp2, active compounds read low 1.03 | locus YCL016C, strain dcc1, active compounds read low 1.01 | locus YCL029C, strain bik1, active compounds read low 0.983 | locus YCL061C, strain MRC1, active compounds read low 1.01 | locus YCL069W, strain vba3, active compounds read low 1.01 | locus YCR088W, strain abp1, active compounds read low 1.01 | locus YDL005C, strain med2, active compounds read low 1.01 | locus YDL035C, strain GPR1, active compounds read low 0.985 | locus YDL040C, strain nat1, active compounds read low 1.01 | locus YDL074C, strain BRE1, active compounds read low 1.02 | locus YDL101C, strain DUN1, active compounds read low 0.99 | locus YDL134C, strain PPH21, active compounds read low 0.999 | locus YDL185W, strain tfp1, active compounds read low 0.975 | locus YDL192W, strain arf1, active compounds read low 0.983 | locus YDR001C, strain nth1, active compounds read low 1.01 | locus YDR069C, strain doa4, active compounds read low 1.02 | locus YDR101C, strain arx1, active compounds read low 1.01 | locus YDR137W, strain rgp1, active compounds read low 1.01 | locus YDR150W, strain NUM1, active compounds read low 0.984 | locus YDR159W, strain sac3, active compounds read low 1.01 | locus YDR162C, strain NBP2, active compounds read low 1.02 | locus YDR195W, strain ref2 0.996 | locus YDR297W, strain sur2, active compounds read low 1.01 | locus YDR318W, strain mcm21, active compounds read low 0.983 | locus YDR334W, strain swr1, active compounds read low 1.02 | locus YDR335W, strain msn5, active compounds read low 1.01 | locus YDR388W, active compounds read low 0.999 | locus YDR392W, strain spt3, active compounds read low 1.01 | locus YDR502C, strain sam2, active compounds read low 0.995 | locus YEL003W, strain gim4, active compounds read low 1.02 | locus YEL037C, strain rad23, active compounds read low 1.01 | locus YEL061C, strain CIN8 (second series), active compounds read low 1.02 | locus YEL061C, strain CIN8, active compounds read low 0.992 | locus YER015W, strain faa2, active compounds read low 1.01 | locus YER016W, strain bim1, active compounds read low 1.01 | locus YER110C, active compounds read low 0.984 | locus YER111C, strain swi4, active compounds read low 1.01 | locus YER155C, strain BEM2 (second series), active compounds read low 1.01 | locus YER155C, strain BEM2, active compounds read low 0.978 | locus YER167W, strain BCK2, active compounds read low 0.978 | locus YFR010W, strain ubp6, active compounds read low 1.01 | locus YGL078C, strain dbp3, active compounds read low 0.994 | locus YGL086W, strain mad1, active compounds read low 0.978 | locus YGL167C, strain pmr1, active compounds read low 1.01 | locus YGL173C, strain kem1, active compounds read low 1 | locus YGL227W, strain vid30, active compounds read low 1.02 | locus YGL240W, strain doc1, active compounds read low 1.02 | locus YGL248W, strain PDE1, active compounds read low 0.994 | locus YGL253W, strain hxk2, active compounds read low 1.01 | locus YGR078C, strain PAC10, active compounds read low 1.04 | locus YGR135W, strain pre9, active compounds read low 1.03 | locus YGR229C, strain SMI1, active compounds read low 1.02 | locus YGR252W, strain gcn5, active compounds read low 1.01 | locus YHR013C, strain ard1, active compounds read low 1.04 | locus YHR027C, strain rpn1, active compounds read low 1 | locus YHR030C, strain SLT2, active compounds read low 0.978 | locus YHR079C, strain IRE1 (second series), active compounds read low 0.985 | locus YHR094C, strain hxt1, active compounds read low 0.988 | locus YHR129C, strain ARP1, active compounds read low 0.991 | locus YHR142W, strain chs7, active compounds read low 1.03 | locus YHR200W, strain rpn10, active compounds read low 0.986 | locus YIL066C, strain RNR3, active compounds read low 0.979 | locus YIL073C, strain SPO22, active compounds read low 0.915 | locus YIL125W, strain kgd1, active compounds read low 0.992 | locus YIR030C, strain dcg1, active compounds read low 0.98 | locus YJL092W, strain hpr5, active compounds read low 1.01 | locus YJL095W, strain BCK1 (second series), active compounds read low 1.02 | locus YJL095W, strain BCK1, active compounds read low 1.04 | locus YJL115W, strain asf1, active compounds read low 1.01 | locus YJL129C, strain trk1, active compounds read low 1.03 | locus YJL134W, strain LCB3, active compounds read low 0.987 | locus YJL154C, strain vps35, active compounds read low 1.01 | locus YJL164C, strain tpk1, active compounds read low 1.01 | locus YJL166W, strain qcr8, active compounds read low 1.02 | locus YJL168C, strain set2, active compounds read low 0.988 | locus YJL187C, strain SWE1 (second series), active compounds read low 1.01
